Compound activity as filed in PubChem.
CYP2C19 act: increases human CYP2C19 enzyme activity | P33261 | recombinant CYP2C19, luciferin-H EGE luminescence; stronger effect = higher value; 0 = fully inhibited enzyme, 1 = untreated enzyme | activation factor at 5 µM | 96,000 tested, under 10 active | AID 1025;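 active = activation factor of at least 2 at 5 µM in the primary screen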;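 also: 0 = wells with 2.5 mM tranylcypromine and 1 = vehicle-only wells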
CYP2C9 activ: increases human cytochrome P450 2C9 activity. actives 1.4% (n = 96,000). recombinant CYP2C9, luciferin-H conversion, luminescence; stronger effect = higher value; factor 1 = untreated enzyme, 0 = blocked. AID 1024. activation factor at 5 µM. P11712;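 active = activation factor of 2 or more for CYP2C9 at a 5 µM dose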;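 also: 0 = sulfaphenazole-blocked wells and 1 = vehicle-only wells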
CD11b adhes inh: blocks human CD11b/CD18 adhesion to fibrinogen; P05107+P11215; K562 CD11b/CD18 adhesion to fibrinogen, ATPlite luminescence; Mn2+ added to activate the integrin; inhibition, % at 10 µM; actives 0.54% (n = 93,000); AID 1497;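 active = primary inhibition of 50% or more at 10 µM, then 40% or more on retest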
Target sequence (P05107 whole entry, looked up, other chains not shown): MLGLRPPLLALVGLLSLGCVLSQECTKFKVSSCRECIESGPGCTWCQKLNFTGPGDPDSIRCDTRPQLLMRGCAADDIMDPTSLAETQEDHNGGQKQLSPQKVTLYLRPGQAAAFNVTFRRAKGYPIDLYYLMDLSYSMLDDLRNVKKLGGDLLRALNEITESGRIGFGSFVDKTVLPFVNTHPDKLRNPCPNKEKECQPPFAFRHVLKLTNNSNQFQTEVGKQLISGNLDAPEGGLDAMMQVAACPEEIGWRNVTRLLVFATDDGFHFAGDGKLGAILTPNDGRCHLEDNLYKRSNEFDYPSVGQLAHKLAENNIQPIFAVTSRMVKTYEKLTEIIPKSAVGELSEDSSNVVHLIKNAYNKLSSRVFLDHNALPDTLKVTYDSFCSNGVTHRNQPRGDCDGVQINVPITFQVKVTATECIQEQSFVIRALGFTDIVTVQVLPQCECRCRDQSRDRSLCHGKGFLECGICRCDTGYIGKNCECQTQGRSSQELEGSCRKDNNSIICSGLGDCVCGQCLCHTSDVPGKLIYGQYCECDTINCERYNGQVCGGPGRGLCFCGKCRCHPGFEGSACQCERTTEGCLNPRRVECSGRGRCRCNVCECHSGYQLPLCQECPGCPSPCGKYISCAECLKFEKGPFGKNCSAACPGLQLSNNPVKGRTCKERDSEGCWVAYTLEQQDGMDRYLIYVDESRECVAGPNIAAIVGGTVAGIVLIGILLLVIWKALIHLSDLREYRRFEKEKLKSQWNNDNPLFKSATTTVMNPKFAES
CYP2C19 inh: inhibitors of human CYP2C19. P33261. CYP2C19 Supersomes, luciferin-H EGE luminescence, 30 min. inhibition, % at 5 µM. actives 21% (n = 96,000);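 active = CYP2C19 inhibition above a set limit at 5 µM in the primary screen, cut at about 50% in these data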;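 also: plate controls were negative control wells for no effect and 2.5 mM tranylcypromine positive control for full effect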
CYP2C9 inhib: inhibitors of human CYP2C9 | CYP2C9 Supersomes, luciferin-H conversion, luminescence | AID 777 | actives 20% (n = 96,000) | inhibition, % at 5 µM;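 active = blocking of liver enzyme CYP2C9 beyond about 50% at 5 µM, limit read from the data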
Mac1 fbg enh: increases human CD11b/CD18 adhesion to fibrinogen; K562 CD11b/CD18 adhesion to fibrinogen, ATPlite luminescence; AID 1499; P05107+P11215; activation, % at 10 µM; actives 0.07% (n = 93,000);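 active = 10 µM primary screen giving 50% or more activity, confirmed by 40% or more on retest at that dose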
The depositor's hits bear a star; · = no result given. Hits are enriched below; roughly 28% of the tested compounds scored in any of these assays.

SMILES	CYP2C19 act	CYP2C9 activ	CD11b adhes inh	CYP2C19 inh	CYP2C9 inhib	Mac1 fbg enh
CCOC(=O)c1c(C)[nH]c(C(=O)Cn2c(=O)oc3ccccc32)c1C	1	0.9	·	-3	9	·
O=C(Nc1nc(COc2ccccc2)cs1)C12CC3CC(CC(C3)C1)C2	0.4	0	40	56*	96*	3
N#Cc1ccc(N2CCN(C(=O)c3cccc(F)c3)CC2)c(F)c1	0.1	0.7	-16	92*	31	-4
O=C(Nc1ccc(Cl)cc1C(F)(F)F)c1ccccc1Cl	·	·	1	·	·	1
O=C(CSc1nc2c(sc3ccccc32)c(=O)n1CCc1ccccc1)NCc1ccco1	0.6	0.5	16	42	52*	2
Cc1nn2c(=O)cc(CSc3nc4ccccc4[nH]3)nc2s1	0.4	0.8	27	58*	15	-1
CC(=O)CN1Cc2ccccc2/C1=N\C(=O)Nc1ccccc1	0.4	0.5	1	58*	48	2
Cc1ccc(-n2c(SCC(=O)Nc3ccc(N4CCOCC4)cc3)nc3ccccc3c2=O)cc1	·	·	5	·	·	27
COC(=O)C(CC(C)C)NC(=O)CSc1nc(-c2ccccc2)c(C#N)c(=O)[nH]1 (centres undefined)	0.3	0.1	-19	65*	88*	2
O=C(NC1CCCCC1)C(c1ccccc1)N1CCCC1 (centres undefined)	0.3	1.1	50	71*	-9	2
COCc1nnc(NC(=O)CC(C)c2ccccc2)s1 (centres undefined)	0.7	0.8	-14	28	21	-2
Cc1ccc2nc(NC(=O)CCn3c(=O)sc4ccccc43)sc2c1	1.2	0.4	-7	-18	58*	1
COc1ccc(-c2nc(C#N)c(NCc3ccc(F)cc3)o2)cc1OC	0.7	0.6	-22	32	40	3
COC(=O)c1cc(S(=O)(=O)n2nc(C)c(Br)c2C)c(Cl)cc1Cl	0.3	0.7	-12	73*	27	-5
Cc1ccccc1Nc1nc(N)nc(COC(=O)CC2CC3CCC2C3)n1 (centres undefined)	·	·	6	·	·	9
COc1ccc(C(=O)NC(=S)NC(C)(C)C)cc1Br	0.9	1	·	11	2	·
COc1ccc(-c2csc(NC(=O)CSc3ccc(Br)cc3)n2)c(OC)c1	·	·	0	·	·	4
FCCCOc1ccc(-c2nccc(-c3ccc(F)cc3)n2)cc1	0.5	0.2	4	54*	81*	-1
COc1cc(C2CC(=O)c3cnc(NC(=O)COc4ccccc4)nc3C2)cc(OC)c1OC (centres undefined)	0.9	0.8	-10	15	19	1
O=C(CCCCn1c(=O)[nH]c2ccsc2c1=O)NCc1ccc2c(c1)OCO2	0.9	0.4	-9	11	60*	-1
O=C(CN1C(=O)c2cccc3cccc1c23)NCc1ccccn1	0.9	2.8*	1	8	-176	-4
C#CC1(O)CC(C)N(C)C(C)C1 (centres undefined)	1.1	1	·	-7	-5	·
Fc1ccc(Sc2nc(-c3ccccc3)nnc2C(F)(F)F)cc1	0.9	0.6	18	14	38	1
Cc1oc(-c2ccc(Cl)cc2)nc1CN1CCCC(C(=O)N2CCN(C(=O)c3ccco3)CC2)C1 (centres undefined)	0.4	0.5	64*	55*	52*	-5
COc1cccc(C2=NOC(C(=O)Nc3cccc(C(C)=O)c3)C2)c1OC (centres undefined)	0.4	1.8	-6	58*	-80	-5
SMILES	CYP2C19 act	CYP2C9 activ	CD11b adhes inh	CYP2C19 inh	CYP2C9 inhib	Mac1 fbg enh
O=C(Nc1nc(-c2ccccc2)cs1)C1CCCCN1S(=O)(=O)c1ccccc1 (centres undefined)	0.3	0.1	3	72*	92*	16
Cc1ccc(S(=O)(=O)N2CCN(C(=O)N3CCOCC3)C2C)cc1 (centres undefined)	0.8	1.3	-20	23	-28	-5
CCOC1(OCC)C(c2ccc(Cl)cc2)C(C#N)(C#N)C1(OCC)OCC (centres undefined)	0.6	0.5	26	40	48	-2
COC(=O)c1ccccc1NC(=O)CN1CCC(NC(=O)c2ccc(C)cc2)CC1	0.1	0.3	-8	88*	67*	4
CCSc1nnc(NC(=O)CSc2nnc(-c3c[nH]c4ccccc34)n2CC)s1	0.8	0.7	0	19	33	5
CCn1c(SCC(=O)Nc2sc3c(c2C(N)=O)CCC(C)C3)nnc1-c1ccco1 (centres undefined)	0.8	0.6	·	22	41	·
CCN(Cc1ccccc1)C(=O)CSc1nc(C)cc(C)c1C#N	0.4	1.6	2	62*	-60	0
CCc1cccc(NC2c3ccccc3C(=O)N2c2cccnc2)c1 (centres undefined)	0	0.5	4	97*	53*	7
CC(C)CCNCC1OCc2ccccc2CO1	·	·	-9	·	·	2
COc1cccc(-c2cc(C(F)(F)F)nc(N3CCCCC3)n2)c1	1.1	0.9	·	-8	11	·
CC(C)(C)NS(=O)(=O)c1ccc(CCC(=O)O)cc1	0.8	1.1	-17	23	-6	1
CN(C)c1ccc(CNC(=O)CN(C)S(=O)(=O)c2cccc3cccnc23)cc1	0.3	0.6	-7	70*	44	0
N=c1ccn(Cc2cccc(Cl)c2)cc1	1.1	1	12	-6	-4	-3
CN(C)S(=O)(=O)c1ccc(-c2cn3ccccc3n2)cc1	0.9	0.5	11	12	54*	-4
COc1cc(C(=O)OCC(=O)Nc2ccc(F)cc2F)cc(OC)c1OC	0.4	0.7	1	65*	33	-3
COC(C(=O)Nc1ccc(S(=O)(=O)Nc2cccc3ccccc23)cc1)c1ccccc1 (centres undefined)	·	·	42	·	·	-4
Cc1cccc(CSc2ncnc3c2cnn3Cc2ccccc2)c1	1	0.5	12	-2	49	1
COC(=O)C1=C(CSc2nccn2C)NC(=O)NC1c1cc(C)ccc1C (centres undefined)	0.5	0.7	13	49	28	1
Cc1csc(SCC(=O)Nc2cccc(S(=O)(=O)N3CCCC3)c2)n1	0.2	0.2	-6	81*	78*	-5
COC(=O)c1ccccc1NC(=O)c1ccc(COc2ccccc2)o1	0.8	1.2	1	21	-18	11
O=C1CS/C(=C\[N+](=O)[O-])N1c1ccccc1	0.9	0.9	0	6	6	15
CS(=O)(=O)N(CC(=O)O)c1ccc(Oc2ccccc2)cc1	0.9	0.9	-3	8	15	-2
CC(=O)c1cc(C#N)c(SCC(=O)OC(C)(C)C)nc1C	0.6	0.8	16	36	18	-2
